Experimental findings from PubChem BioAssay (Tox21) are described below.

Where “and” joins values, the source holds several entries; their conditions need not be identical. Identical values can stand only once. Inconclusive results are not listed. The source holds several records for some structures; these can differ, active in one and inactive in another. Calls of active or inactive are those of the source. Calls follow the shape of the dose curve; as a rule, active = well fitted curve in the direction sought with a large enough effect in the repeat runs; inconclusive = weak or mixed curves; inactive = no such curve, though single readings can be large; an effect the other way counts as inactive or inconclusive.

Assay [1] deals with Cytochrome P450 1A2 (Homo sapiens) (UniProt P05177). Briefly: Cytochrome P450 Family 1 Subfamily A Member 2 (CYP1A2) small molecule antagonists: luciferase reporter qHTS assay (AID 1671199). Also: potency is read from the fitted curve at half-maximal effect. The gist of the method:
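Steps: enzyme-substrate mix dispensed; test compounds and furafylline control pinned in; 10 min room temperature; NADPH regeneration solution added, 1 h; reaction stopped with luciferin detection reagent; luminescence read after 20 min.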

The target in assay [2] is Voltage-gated inwardly rectifying potassium channel KCNH2 (Homo sapiens) (UniProt Q12809). Briefly: Human Ether-a-go-go-Related Gene (hERG) channel small molecule antagonists: fluorescence cell-based qHTS assay (AID 1671200). Also: potency is read from the fitted curve at half-maximal effect. The gist of the method:
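Thallium served as the potassium surrogate; its influx into dye-loaded U2OS cells carrying the channel was measured by fluorescence over 2 min.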

For assay [3], the target named is Cytochrome P450 3A4 (Homo sapiens) (UniProt P08684). Description: Cytochrome P450 Family 3 Subfamily A Member 4 (CYP3A4) small molecule antagonists: luciferase reporter qHTS assay (AID 1671201). Also: series mostly up to about 120 µM. The gist of the method: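 Relative luminescence units after 20 min with luciferin detection reagent served as read-out. Beforehand, CYP3A4 turned over a proluciferin substrate for 1 h at room temperature with NADPH regeneration, following 10 min compound preincubation.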
Sequence of Cytochrome P450 3A4 (Homo sapiens) (P08684 whole entry, looked up): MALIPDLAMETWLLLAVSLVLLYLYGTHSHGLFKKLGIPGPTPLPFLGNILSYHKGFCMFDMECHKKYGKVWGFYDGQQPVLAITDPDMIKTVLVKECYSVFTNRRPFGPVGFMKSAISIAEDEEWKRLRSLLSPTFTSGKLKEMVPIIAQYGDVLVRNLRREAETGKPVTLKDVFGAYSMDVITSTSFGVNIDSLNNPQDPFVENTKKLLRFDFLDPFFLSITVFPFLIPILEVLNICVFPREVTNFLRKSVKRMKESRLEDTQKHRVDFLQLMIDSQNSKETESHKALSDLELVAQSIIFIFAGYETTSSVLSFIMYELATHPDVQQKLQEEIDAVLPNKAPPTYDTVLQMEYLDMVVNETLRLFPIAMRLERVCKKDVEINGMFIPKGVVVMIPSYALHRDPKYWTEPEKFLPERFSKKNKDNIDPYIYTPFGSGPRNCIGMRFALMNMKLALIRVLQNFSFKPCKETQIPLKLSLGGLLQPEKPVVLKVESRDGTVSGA
Also: nearly all actives have a fitted effect of over 50% in size.

Sequence of Cytochrome P450 1A2 (Homo sapiens) (P05177 whole entry, looked up): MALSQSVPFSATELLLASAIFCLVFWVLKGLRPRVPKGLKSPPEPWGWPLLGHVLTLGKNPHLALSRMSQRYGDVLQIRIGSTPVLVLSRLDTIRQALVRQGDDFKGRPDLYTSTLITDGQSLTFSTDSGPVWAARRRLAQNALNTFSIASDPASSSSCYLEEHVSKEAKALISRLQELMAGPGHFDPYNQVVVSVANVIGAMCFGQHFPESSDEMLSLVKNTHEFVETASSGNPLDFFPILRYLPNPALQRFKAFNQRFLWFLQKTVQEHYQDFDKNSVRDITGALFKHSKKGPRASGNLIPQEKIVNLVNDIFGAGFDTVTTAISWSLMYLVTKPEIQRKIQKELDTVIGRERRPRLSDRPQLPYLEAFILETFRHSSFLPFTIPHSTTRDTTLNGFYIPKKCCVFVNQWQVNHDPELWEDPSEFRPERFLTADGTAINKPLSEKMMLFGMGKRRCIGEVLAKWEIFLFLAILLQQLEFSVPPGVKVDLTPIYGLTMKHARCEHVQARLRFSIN
Sequence of Voltage-gated inwardly rectifying potassium channel KCNH2 (Homo sapiens) (Q12809 whole entry, looked up): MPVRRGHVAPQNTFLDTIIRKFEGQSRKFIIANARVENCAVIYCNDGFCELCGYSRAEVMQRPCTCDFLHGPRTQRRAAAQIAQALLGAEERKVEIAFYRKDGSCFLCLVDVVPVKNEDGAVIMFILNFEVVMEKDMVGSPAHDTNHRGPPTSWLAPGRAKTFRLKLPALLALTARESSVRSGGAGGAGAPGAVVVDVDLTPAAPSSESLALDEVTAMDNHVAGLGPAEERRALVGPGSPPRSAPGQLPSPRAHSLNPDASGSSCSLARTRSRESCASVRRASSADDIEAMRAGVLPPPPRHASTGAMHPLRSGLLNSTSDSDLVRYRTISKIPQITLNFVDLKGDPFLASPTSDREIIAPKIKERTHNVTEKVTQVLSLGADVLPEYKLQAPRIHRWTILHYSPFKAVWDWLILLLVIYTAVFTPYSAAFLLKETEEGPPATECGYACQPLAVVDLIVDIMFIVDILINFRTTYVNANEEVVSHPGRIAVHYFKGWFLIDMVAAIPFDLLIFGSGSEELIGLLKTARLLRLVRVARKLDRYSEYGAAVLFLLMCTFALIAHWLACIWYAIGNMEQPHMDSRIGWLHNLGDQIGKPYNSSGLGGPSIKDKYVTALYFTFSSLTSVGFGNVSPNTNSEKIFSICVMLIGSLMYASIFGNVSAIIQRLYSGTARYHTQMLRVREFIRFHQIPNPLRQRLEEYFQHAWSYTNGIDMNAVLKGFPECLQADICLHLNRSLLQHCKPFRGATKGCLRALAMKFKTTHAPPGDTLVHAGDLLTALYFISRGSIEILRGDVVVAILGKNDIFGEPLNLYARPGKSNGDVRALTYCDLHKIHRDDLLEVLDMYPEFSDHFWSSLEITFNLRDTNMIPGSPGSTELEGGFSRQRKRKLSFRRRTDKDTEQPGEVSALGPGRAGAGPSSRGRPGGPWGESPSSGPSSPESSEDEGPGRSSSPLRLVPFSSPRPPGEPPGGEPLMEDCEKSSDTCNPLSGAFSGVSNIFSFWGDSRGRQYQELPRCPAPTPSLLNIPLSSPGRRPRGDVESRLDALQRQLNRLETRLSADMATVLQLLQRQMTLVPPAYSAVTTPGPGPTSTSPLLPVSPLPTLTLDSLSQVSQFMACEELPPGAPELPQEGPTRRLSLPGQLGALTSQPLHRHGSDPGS

In the case of `Oc1ccc(Cl)cc1Cc1cc(Cl)ccc1O`, the Potency in assay [1] was 36.2 µM (active) and 39.9 µM (active) and 15.5 µM (active). In addition, in assay [2], the Potency result is “inactive”.
As for `Cc1scc2c1N(C(=O)CN1CCN(C)CC1)c1ccccc1NC2=O`, the Potency result in assay [1] and in assay [2] was “inactive” each time.
`O=S(=O)(O)c1ccc2nc(-c3ccccc3)[nH]c2c1`: the Potency in assay [1] is 26.9 µM (active) and 19.5 µM (active). The Potency result in assay [2] was “inactive”.
With `NNCCc1ccccc1`, the Potency in assay [1] is 11.3 µM (active) and 17.4 µM (active). The Potency entry in assay [2] is “inactive”.
`Cc1ccc(-c2cc(C(F)(F)F)nn2-c2ccc(S(N)(=O)=O)cc2)cc1`: the Potency entry in assay [1] is “inactive”.
`COc1ccc(CCN(C)CCCC(C#N)(c2ccc(OC)c(OC)c2)C(C)C)cc1OC` (stereo unspecified): the Potency entry in assay [1] is “inactive”.
With `CC(C)(c1ccccc1)c1ccc(Nc2ccc(C(C)(C)c3ccccc3)cc2)cc1`, the Potency result in assay [1] and in assay [2] was “inactive” each time.
For the molecule `CC(C)C(=O)c1c(C(C)C)nn2ccccc12`, the Potency in assay [1] was 2.57 µM (active). Moreover, the Potency entry in assay [2] and in assay [3] was “inactive” throughout.
Turning to `O=C1Nc2ccccc2C1(c1ccc(O)cc1)c1ccc(O)cc1`, the Potency entry in assay [1] and in assay [2] was “inactive” each time.
As for `C/C=C/c1ccc(OCC)c(O)c1`, the Potency in assay [1] was 7.1 µM (active) and 7.96 µM (active). Besides, the Potency result in assay [2] was “inactive”.
With `COC(c1ccccc1)(c1ccccc1)[C@H](Oc1nc(C)cc(C)n1)C(=O)O`, the Potency in assay [1] is 17.4 µM (active). Further, the Potency result in assay [2] was “inactive”.
For the molecule `CCCCC(CC)COC(=O)CC(C(=O)OCC(CC)CCCC)S(=O)(=O)O` (stereo unspecified), the Potency in assay [1] is 63.3 µM (active). The Potency entry in assay [2] was “inactive”.
In the case of `CCCCC/C=C/CC1CC(=O)OC1=O` (stereo unspecified), in assay [1], the Potency was 28.3 µM (active). Moreover, the Potency result in assay [2] and in assay [3] was “inactive” each time.
With `CCCC(=O)c1ccccc1`, the Potency result in assay [1], in assay [2] and in assay [3] was “inactive” in each case.
In the case of `CCCCCC(=O)O[C@]1(C(C)=O)CC[C@H]2[C@@H]3CCC4=CC(=O)CC[C@]4(C)[C@H]3CC[C@@]21C`, in assay [1], the Potency result is “inactive”. Also, the Potency in assay [2] is 19.4 µM (active).
In the case of `CC(=O)Nc1ccc(C(=O)CCl)cc1`, the Potency in assay [1] is 31.7 µM (active). In addition, the Potency entry in assay [2] and in assay [3] was “inactive” in each case.
Regarding `CNC1(C)C2CCC(C2)C1(C)C` (stereo unspecified), the Potency result in assay [1], in assay [2] and in assay [3] was “inactive” in each case.
Consider `Cc1c(O)cccc1C(=O)N[C@@H](CSc1ccccc1)[C@H](O)CN1C[C@H]2CCCC[C@H]2C[C@H]1C(=O)NC(C)(C)C`, for which the Potency result in assay [1] and in assay [2] was “inactive” throughout.
Take `NC(N)=NC(=O)Cc1c(Cl)cccc1Cl`: the Potency entry in assay [1] and in assay [2] was “inactive” in each case.
Take `C=CS(=O)(=O)O`: the Potency entry in assay [1] and in assay [2] was “inactive” each time.
As to `CC1=C(C=O)C(C)(C)CC=C1`, the Potency result in assay [1] and in assay [2] was “inactive” throughout.
As for `CCN(CC)C(=S)SSC(=S)N(CC)CC`, the Potency was 31.7 µM (active) and 21.3 µM (active) and 6.45 µM (active) in assay [1]; 41 µM (active) and inactive in assay [2].
On to `Cc1ccc(S(=O)(=O)Oc2ccc(N=Nc3ccc(-c4ccc(N=Nc5c(O)ccc6cc(S(=O)(=O)O)cc(S(=O)(=O)O)c56)c(C)c4)cc3C)cc2)cc1`, for which the Potency in assay [1] is 56.6 µM (active) and 23.2 µM (active). In addition, the Potency entry in assay [2] was “inactive”.
In the case of `c1cnc2cc3c(cc2n1)C1CNCC3C1`, the Potency result in assay [1] and in assay [2] was “inactive” each time.
